TMEM16A inh: inhibitors of mouse TMEM16A calcium-activated chloride channel. 310,000 tested, 1.2% active. normalized B-score (activity score, 25-100; higher = stronger inhibition) at 10 µM. Q8BHY3. HEK293 TMEM16A/YFP iodide influx fluorescence, ionomycin;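 active = ratio plate-corrected score three or more library SD toward inhibition, starting fluorescence score within five deviations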;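 also: score derived from kinetic fluorescence span divided by baseline fluorescence per well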
ANO1 activ: mouse TMEM16A channel activation, primary screen; Q8BHY3; HEK293 TMEM16A/YFP-H148Q/I152L, iodide quench fluorescence; hits give low values; B-score at 10 µM; 340,000 tested, 0.3% active; AID 623877;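 active = fluorescence-ratio B-score plate-corrected deviation score at least 3 library SD below zero, with starting fluorescence score within 5 deviations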;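 also: channel opened by trigger with iodide after compound preincubation; score built on the fluorescence ratio of max minus min over baseline; more negative score means more quench and so TMEM16A activation or potentiation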
CHT PAM: allosteric activators of human choline transporter CHT; Q9GZV3; CHT-expressing cells, membrane potential dye, choline EC20; hits give high values; LV-AA mutant CHT in HEK293 cells; B-score at 10 µM; 310,000 tested, 0.49% active;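 active = initial fluorescence not abnormally high and integrated response B-score, plate-corrected, over 3 SD above library mean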
CHT block: human CHT choline transport inhibition; Q9GZV3; 310,000 tested, 0.86% active; B-score at 10 µM; AID 488975; CHT-expressing cells, membrane potential dye, choline response; hits give low values;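 active = B-score over 3 SD under the library average, and starting fluorescence ratio not unusually high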;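 also: choline stimulus applied at its EC90 after an EC20 pre-addition; B-score computed on integrated fluorescence ratio after choline addition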
PHOSPHO1 inh: blocks human PHOSPHO1 phosphatase activity | inhibition, % at 13.3 µM | recombinant PHOSPHO1, absorbance phosphatase assay | 290,000 tested, 1.1% active | Q8TCT1; in the data active = inhibition above about 60%
HDAC3 inh: blocks human histone deacetylase 3. O15379. recombinant HDAC3, fluorogenic peptide/trypsin coupled, fluorescence. inhibition, % at 8.3 µM. 320,000 tested, 0.15% active. AID 2718; in the data active = inhibition above about 26%, passing the limit was not always enough; inconclusive = no clear call, values can overlap the other calls
Target sequence (O15379 whole entry, looked up): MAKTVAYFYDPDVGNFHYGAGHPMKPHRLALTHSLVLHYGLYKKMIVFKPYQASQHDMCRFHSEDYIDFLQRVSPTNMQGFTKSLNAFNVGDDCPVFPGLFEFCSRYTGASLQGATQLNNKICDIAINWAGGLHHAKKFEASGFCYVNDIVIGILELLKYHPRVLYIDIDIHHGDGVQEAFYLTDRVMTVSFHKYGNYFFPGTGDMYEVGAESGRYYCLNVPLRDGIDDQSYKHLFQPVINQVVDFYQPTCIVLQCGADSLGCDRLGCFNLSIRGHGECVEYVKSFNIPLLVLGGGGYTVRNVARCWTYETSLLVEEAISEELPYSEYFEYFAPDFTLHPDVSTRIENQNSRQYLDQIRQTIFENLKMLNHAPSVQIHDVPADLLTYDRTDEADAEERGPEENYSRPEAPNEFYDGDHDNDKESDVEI
* marks the source's active call; other numbers are inactive results. Only some compounds are listed: those with a hit (about 3.2% of all), similar ones and a draw of the others.

Results for COCc1c(C(=O)OC)nnn1-c1ccccc1 ?
TMEM16A inh: inactive; ANO1 activ: inactive; CHT PAM: inactive; CHT block: inactive; PHOSPHO1 inh: -7; HDAC3 inh: -5

How did Cc1ccc(S(=O)(=O)N(C)c2ccc(C(=O)NCc3ccccn3)cc2)cc1 do in these assays?
TMEM16A inh: inactive; ANO1 activ: inactive; CHT PAM: inactive; CHT block: inactive; PHOSPHO1 inh: 37; HDAC3 inh: 2

How did O=C1CSC(=S)N1c1ccccc1 do in these assays?
ANO1 activ: inactive

What do the screens show for `O=C(NCc1cccnc1)c1cn(CCc2ccccc2)nn1`?
TMEM16A inh: 25*; ANO1 activ: inactive; CHT PAM: inactive; CHT block: inactive; PHOSPHO1 inh: 0; HDAC3 inh: 1

How did COc1ccc(/C=C/C(=O)NC(=S)NNC(=O)Cc2cccs2)cc1OC do in these assays?
TMEM16A inh: inactive; ANO1 activ: inactive; CHT PAM: inactive; CHT block: inactive; PHOSPHO1 inh: 98*; HDAC3 inh: 1

How did COC(=O)[C@@]12CCCCN1[C@H](c1ccc(-c3cccc(Cl)c3)c(OC)c1)[C@@H]1C(=O)N(C)C(=O)[C@@H]12 do in these assays?
TMEM16A inh: inactive; ANO1 activ: inactive; CHT PAM: inactive; CHT block: inactive; HDAC3 inh: 33*

What do the screens show for `COc1cc(C(=O)NCc2ccc(C)cc2)ccc1OC(F)F`?
TMEM16A inh: inactive; ANO1 activ: inactive; CHT PAM: inactive; CHT block: inactive; PHOSPHO1 inh: 7; HDAC3 inh: 2

Results for O=C(O)CCSc1nc2ccc(Br)cc2[nH]1 ?
TMEM16A inh: inactive; ANO1 activ: inactive; CHT PAM: inactive; CHT block: inactive; PHOSPHO1 inh: 66*; HDAC3 inh: -2

What do the screens show for `CCOC(=O)Nc1cccc(NC(=O)c2ccccc2F)c1`?
TMEM16A inh: inactive; ANO1 activ: -10*; CHT PAM: inactive; CHT block: inactive; PHOSPHO1 inh: 15; HDAC3 inh: -3

How did O=S(=O)(c1ccccc1)c1nc(-c2ccco2)oc1NCCCN1CCOCC1 do in these assays?
TMEM16A inh: inactive; ANO1 activ: inactive; CHT PAM: inactive; CHT block: inactive; PHOSPHO1 inh: 0; HDAC3 inh: 7

Results for COc1ccc(C(=O)Nc2ccc(C)cn2)c(OC)c1 ?
TMEM16A inh: 100*; ANO1 activ: inactive; CHT PAM: inactive; CHT block: inactive; PHOSPHO1 inh: 6; HDAC3 inh: 11

Results for CCn1cc(CN2CCCC(C(=O)Nc3cccc(-n4cccn4)c3)C2)c(C)n1 (stereo not drawn) ?
TMEM16A inh: inactive; ANO1 activ: inactive; CHT PAM: inactive; CHT block: inactive; PHOSPHO1 inh: 36; HDAC3 inh: 0

What do the screens show for `Cc1cccc(N2CCN(C(=O)c3ccc(NC(=O)CC4SC(N5CCCC5)=NC4=O)cc3)CC2)c1C` (stereo not drawn)?
ANO1 activ: inactive; HDAC3 inh: 1

How did CCc1nc(SCC(=O)N2CCOCC2)c2c(=O)n(C)c(=O)n(C)c2n1 do in these assays?
TMEM16A inh: inactive; ANO1 activ: inactive; CHT PAM: inactive; CHT block: inactive; PHOSPHO1 inh: 20; HDAC3 inh: -8

Results for CCC(C(=O)NC1CC1)n1nc(C)c2c(C)n(-c3ccc(C)cc3)nc2c1=O (stereo not drawn) ?
TMEM16A inh: inactive; ANO1 activ: inactive; CHT PAM: inactive; CHT block: inactive; PHOSPHO1 inh: 27; HDAC3 inh: -3

Results for N#CC1=C(N)SC(N)=C(C#N)C1c1ccnc2ccccc12 ?
TMEM16A inh: inactive; ANO1 activ: -28*; CHT PAM: inactive; CHT block: inactive; PHOSPHO1 inh: 76*; HDAC3 inh: 5

What do the screens show for `O=C(O)CSCCCC(=O)Nc1ccc(Br)cc1`?
TMEM16A inh: inactive; ANO1 activ: inactive; CHT PAM: inactive; CHT block: inactive; PHOSPHO1 inh: 16; HDAC3 inh: 7

How did Cc1ccccc1NS(=O)(=O)c1ccc(C(=O)OCC(=O)NCC(C)C)cc1 do in these assays?
TMEM16A inh: inactive; ANO1 activ: inactive; CHT PAM: inactive; CHT block: inactive; PHOSPHO1 inh: 43; HDAC3 inh: 0

What do the screens show for `Cc1nc(NCc2ccccn2)c2c3c(sc2n1)CCCC3`?
TMEM16A inh: inactive; ANO1 activ: inactive; CHT PAM: inactive; CHT block: inactive; PHOSPHO1 inh: -3; HDAC3 inh: 1

Results for CC(=O)c1ccc(-n2c(-c3cc(-c4ccsc4)n[nH]3)n[nH]c2=S)cc1 ?
TMEM16A inh: inactive; ANO1 activ: inactive; CHT PAM: inactive; CHT block: inactive; PHOSPHO1 inh: 65*; HDAC3 inh: 0

Results for CCCCSCCCNC(=O)C1CCC(CNS(=O)(=O)c2ccccc2)CC1 (stereo not drawn) ?
TMEM16A inh: inactive; ANO1 activ: inactive; CHT PAM: inactive; CHT block: inactive; HDAC3 inh: -4

What do the screens show for `N#CCCS(=O)(=O)c1ccc(N)cc1`?
TMEM16A inh: inactive; ANO1 activ: inactive; CHT PAM: inactive; CHT block: inactive; PHOSPHO1 inh: 9; HDAC3 inh: -1

What do the screens show for `CCCC1c2ccc(C)n2CCN1C(=O)Nc1ccccc1Cl` (stereo not drawn)?
TMEM16A inh: inactive; ANO1 activ: inactive; CHT PAM: inactive; CHT block: inactive; PHOSPHO1 inh: -35; HDAC3 inh: -2

Results for CCOc1ccc(NC(=O)C2CCCCN2S(=O)(=O)c2ccccc2)cc1 (stereo not drawn) ?
TMEM16A inh: inactive; ANO1 activ: inactive; CHT PAM: inactive; CHT block: inactive; PHOSPHO1 inh: 89*; HDAC3 inh: -7

What do the screens show for `CCOC(=O)C1(Cc2cccc(Cl)c2)CCCN(C(=O)c2occc2C)C1` (stereo not drawn)?
TMEM16A inh: inactive; ANO1 activ: inactive; CHT PAM: inactive; CHT block: inactive; PHOSPHO1 inh: 36; HDAC3 inh: 10

Results for O=S(=O)(c1ccccc1)N1CCN=C1SCc1ccc(Cl)c(Cl)c1 ?
TMEM16A inh: inactive; ANO1 activ: inactive; CHT PAM: inactive; CHT block: inactive; PHOSPHO1 inh: 0; HDAC3 inh: -2

What do the screens show for `Cc1cccc(CC2S/C(=N/N=C/c3ccco3)N(c3ccccc3)C2=O)c1` (stereo not drawn)?
TMEM16A inh: inactive; ANO1 activ: inactive; CHT PAM: inactive; CHT block: inactive; PHOSPHO1 inh: -10; HDAC3 inh: 1

Results for C/C=C/Cn1c(SC)nc2c1c(=O)[nH]c(=O)n2C ?
TMEM16A inh: inactive; ANO1 activ: inactive; CHT PAM: inactive; CHT block: inactive; PHOSPHO1 inh: 71*; HDAC3 inh: -5

What do the screens show for `COc1cc(NC(=O)c2ccc(Cl)cc2)c2ncccc2c1`?
TMEM16A inh: inactive; ANO1 activ: inactive; CHT PAM: inactive; CHT block: inactive; PHOSPHO1 inh: 1; HDAC3 inh: -6

Results for Cc1nc(NC(C)c2ccccc2)sc1C(=O)Nc1ccccc1 (stereo not drawn) ?
TMEM16A inh: inactive; ANO1 activ: inactive; CHT PAM: inactive; CHT block: inactive; PHOSPHO1 inh: 61*; HDAC3 inh: 2

Bioassay records as filed in PubChem BioAssay.
